According to PubChem BioAssay AID1159580 (chemical genetic matrix, 2015):
“And” between values parts separate entries of the source, which are not always exact repeats. Identical values can stand only once. Hit rate of the full screen: of about 5,500 compounds, about 2,000 (36%) were called active. Inconclusive results (about 18%) are left out. Cut-off read from the data, not from the text of the source: active = normalized growth mostly below about 0.91 (no sharp cut-off); inconclusive = no clear call, values can overlap the other calls; inactive = mostly above about 0.92. The list shows a part of the results.

Assay: chemical genetic growth profiling, strain panel (AID 1159580);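 note: tested at 20 µM; growth read once vehicle control cultures reached saturation at 30 °C; 1 = growth at the plate median or of vehicle wells; lower values mean less growth of the strain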
Conditions: growth OD
[1] = S. cerevisiae deletion strains, locus YAL013W, strain DEP1, stronger effect = lower value
[2] = S. cerevisiae deletion strains, locus YBR229C, strain ROT2, stronger effect = lower value
[3] = S. cerevisiae deletion strains, locus YDL101C, strain DUN1, stronger effect = lower value
[4] = S. cerevisiae deletion strains, locus YDL134C, strain PPH21, stronger effect = lower value
[5] = S. cerevisiae deletion strains, locus YDR150W, strain NUM1, stronger effect = lower value
[6] = S. cerevisiae deletion strains, locus YGR078C, strain PAC10, stronger effect = lower value
[7] = S. cerevisiae deletion strains, locus YGR229C, strain SMI1, stronger effect = lower value
[8] = S. cerevisiae deletion strains, locus YHR030C, strain SLT2, stronger effect = lower value
[9] = S. cerevisiae deletion strains, locus YJR043C, strain POL32, stronger effect = lower value
[10] = S. cerevisiae deletion strains, locus YJR075W, strain HOC1, stronger effect = lower value
[11] = S. cerevisiae deletion strains, locus YKL190W, strain CNB1, stronger effect = lower value
[12] = S. cerevisiae deletion strains, locus YLR039C, strain RIC1, stronger effect = lower value
[13] = S. cerevisiae deletion strains, locus YLR262C, strain YPT6, stronger effect = lower value
[14] = S. cerevisiae deletion strains, locus YMR263W, strain SAP30, stronger effect = lower value
[15] = S. cerevisiae deletion strains, locus YNL153C, strain GIM3, stronger effect = lower value
[16] = S. cerevisiae deletion strains, locus YNL322C, strain KRE1, stronger effect = lower value
[17] = S. cerevisiae deletion strains, locus YOL006C, strain TOP1, stronger effect = lower value
[18] = S. cerevisiae deletion strains, locus YPL055C, strain LGE1, stronger effect = lower value
[19] = S. cerevisiae deletion strains, locus YPL241C, strain CIN2, stronger effect = lower value
[20] = S. cerevisiae strains, strain wild type, stronger effect = lower value

Measured: normalized growth

O=C(O)c1cc(C(F)(F)F)ccc1F
inactive: [1] 0.999 | [2] 0.982 | [3] 0.961 | [4] 0.989 | [5] 1 | S. cerevisiae deletion strains, locus YEL061C, strain CIN8, stronger effect = lower value 0.997 | [6] 0.975 | [7] 1 | [8] 0.964 | S. cerevisiae deletion strains, locus YHR087W, strain rtc3, stronger effect = lower value 0.973 | S. cerevisiae deletion strains, locus YJL187C, strain SWE1, stronger effect = lower value 0.998 | [9] 0.995 | [10] 1 | [11] 1 | [12] 0.991 | S. cerevisiae deletion strains, locus YLR058C, strain SHM2 (second series), stronger effect = lower value 0.983 | S. cerevisiae deletion strains, locus YLR085C, strain ARP6, stronger effect = lower value 1.02 | [13] 0.979 | S. cerevisiae deletion strains, locus YML094W, strain GIM5, stronger effect = lower value 0.916 | S. cerevisiae deletion strains, locus YMR219W, strain ESC1, stronger effect = lower value 0.999 | [14] 1.01 | [15] 1.02 | S. cerevisiae deletion strains, locus YNL298W, strain CLA4 (second series), stronger effect = lower value 0.996 | [16] 0.99 | S. cerevisiae deletion strains, locus YNR030W, strain Alg12, stronger effect = lower value 0.982 | [17] 0.987 | [18] 1.01 | [19] 0.929 | S. cerevisiae deletion strains, locus YPR135W, strain CTF4, stronger effect = lower value 0.905 | [20] 0.979

NCCCC(N)(C(=O)O)C(F)F (stereo not drawn)
inactive: S. cerevisiae deletion strains, locus YAL040C, strain CLN3, stronger effect = lower value 0.996 | S. cerevisiae deletion strains, locus YCL061C, strain MRC1 (second series), stronger effect = lower value 1 | S. cerevisiae deletion strains, locus YDR363W, strain ESC2, stronger effect = lower value 0.981 | S. cerevisiae deletion strains, locus YER002W, strain NOP16, stronger effect = lower value 0.996 | [6] 1.01 | [14] 0.994 | [15] 1.02 | S. cerevisiae deletion strains, locus YNL175C, strain NOP13, stronger effect = lower value 1 | S. cerevisiae deletion strains, locus YNL197C, strain WHI3, stronger effect = lower value 0.983 | S. cerevisiae deletion strains, locus YNL224C, strain SQS1, stronger effect = lower value 1.01 | [16] 0.986 | S. cerevisiae deletion strains, locus YOR083W, strain WHI5 (second series), stronger effect = lower value 1.01 | [19] 1

OCC(S)CS (stereo not drawn)
inactive: [1] 0.987 | S. cerevisiae deletion strains, locus YBR021W, strain FUR4, stronger effect = lower value 0.999 | [2] 0.96 | S. cerevisiae deletion strains, locus YCL029C, strain bik1, stronger effect = lower value 0.983 | S. cerevisiae deletion strains, locus YDL035C, strain GPR1, stronger effect = lower value 0.979 | S. cerevisiae deletion strains, locus YDL074C, strain BRE1, stronger effect = lower value 0.963 | [3] 0.985 | [4] 0.976 | S. cerevisiae deletion strains, locus YDL185W, strain tfp1, stronger effect = lower value 0.935 | S. cerevisiae deletion strains, locus YDL192W, strain arf1, stronger effect = lower value 0.964 | S. cerevisiae deletion strains, locus YDR101C, strain arx1, stronger effect = lower value 0.978 | [5] 0.981 | S. cerevisiae deletion strains, locus YDR162C, strain NBP2, stronger effect = lower value 0.966 | S. cerevisiae deletion strains, locus YDR318W, strain mcm21, stronger effect = lower value 1 | S. cerevisiae deletion strains, locus YDR388W, stronger effect = lower value 0.982 | S. cerevisiae deletion strains, locus YDR502C, strain sam2, stronger effect = lower value 0.974 | S. cerevisiae deletion strains, locus YER110C, stronger effect = lower value 0.983 | S. cerevisiae deletion strains, locus YER155C, strain BEM2, stronger effect = lower value 0.999 | S. cerevisiae deletion strains, locus YER167W, strain BCK2, stronger effect = lower value 1.02 | S. cerevisiae deletion strains, locus YGL078C, strain dbp3, stronger effect = lower value 0.992 | S. cerevisiae deletion strains, locus YGL086W, strain mad1, stronger effect = lower value 1.01 | S. cerevisiae deletion strains, locus YGL248W, strain PDE1, stronger effect = lower value 0.972 | [6] 0.972 | S. cerevisiae deletion strains, locus YGR135W, strain pre9, stronger effect = lower value 0.962 | [7] 0.986 | S. cerevisiae deletion strains, locus YGR252W, strain gcn5, stronger effect = lower value 0.949 | [8] 1.01 and 0.959 | S. cerevisiae deletion strains, locus YHR079C, strain IRE1 (second series), stronger effect = lower value 1.01 | S. cerevisiae deletion strains, locus YHR079C, strain IRE1, stronger effect = lower value 0.931 | S. cerevisiae deletion strains, locus YHR094C, strain hxt1, stronger effect = lower value 0.98 | S. cerevisiae deletion strains, locus YHR129C, strain ARP1, stronger effect = lower value 1 | S. cerevisiae deletion strains, locus YHR200W, strain rpn10, stronger effect = lower value 0.974 | S. cerevisiae deletion strains, locus YIL066C, strain RNR3, stronger effect = lower value 0.967 | S. cerevisiae deletion strains, locus YIL073C, strain SPO22, stronger effect = lower value 1.03 | S. cerevisiae deletion strains, locus YIL125W, strain kgd1, stronger effect = lower value 0.966 | S. cerevisiae deletion strains, locus YIR030C, strain dcg1, stronger effect = lower value 0.989 | S. cerevisiae deletion strains, locus YJL095W, strain BCK1, stronger effect = lower value 1.01 and 0.978 | S. cerevisiae deletion strains, locus YJL134W, strain LCB3, stronger effect = lower value 0.994 | S. cerevisiae deletion strains, locus YJL168C, strain set2, stronger effect = lower value 0.984 | S. cerevisiae deletion strains, locus YJL187C, strain SWE1 (second series), stronger effect = lower value 0.973 | S. cerevisiae deletion strains, locus YJR066W, strain TOR1, stronger effect = lower value 0.933 | [10] 0.974 | S. cerevisiae deletion strains, locus YKL009W, strain mrt4, stronger effect = lower value 1 | S. cerevisiae deletion strains, locus YKL068W, stronger effect = lower value 0.984 | S. cerevisiae deletion strains, locus YKL085W, strain MDH1 (second series), stronger effect = lower value 1.04 | S. cerevisiae deletion strains, locus YKL085W, strain MDH1, stronger effect = lower value 1.04 | [11] 0.985 | S. cerevisiae deletion strains, locus YKR001C, strain vps1, stronger effect = lower value 0.978 | [12] 1 | S. cerevisiae deletion strains, locus YLR058C, strain SHM2, stronger effect = lower value 0.984 | S. cerevisiae deletion strains, locus YLR102C, strain apc9, stronger effect = lower value 0.979 | S. cerevisiae deletion strains, locus YLR113W, strain HOG1, stronger effect = lower value 1.02 | [13] 0.996 | S. cerevisiae deletion strains, locus YLR268W, strain sec22, stronger effect = lower value 0.955 | S. cerevisiae deletion strains, locus YLR330W, strain CHS5, stronger effect = lower value 1.01 | S. cerevisiae deletion strains, locus YLR342W, strain FKS1 (second series), stronger effect = lower value 1.01 | S. cerevisiae deletion strains, locus YLR371W, strain rom2, stronger effect = lower value 0.986 | S. cerevisiae deletion strains, locus YLR418C, strain cdc73, stronger effect = lower value 0.941 | S. cerevisiae deletion strains, locus YML016C, strain PPZ1, stronger effect = lower value 1 | S. cerevisiae deletion strains, locus YML032C, strain rad52, stronger effect = lower value 0.973 | S. cerevisiae deletion strains, locus YML124C, strain tub3, stronger effect = lower value 0.989 | S. cerevisiae deletion strains, locus YMR078C, strain ctf18, stronger effect = lower value 0.995 | S. cerevisiae deletion strains, locus YMR223W, strain ubp8, stronger effect = lower value 0.999 | [14] 0.974 | S. cerevisiae deletion strains, locus YMR307W, strain GAS1, stronger effect = lower value 1.08 | S. cerevisiae deletion strains, locus YNL067W, strain RPL9B, stronger effect = lower value 0.964 | S. cerevisiae deletion strains, locus YNL128W, strain TEP1, stronger effect = lower value 0.974 | [15] 0.973 | S. cerevisiae deletion strains, locus YNL183C, strain NPR1, stronger effect = lower value 0.97 | S. cerevisiae deletion strains, locus YNL233W, strain BNI4, stronger effect = lower value 1 | S. cerevisiae deletion strains, locus YNL250W, strain rad50, stronger effect = lower value 0.973 | S. cerevisiae deletion strains, locus YNL271C, strain bni1, stronger effect = lower value 0.988 | S. cerevisiae deletion strains, locus YNL298W, strain CLA4, stronger effect = lower value 0.978 | S. cerevisiae deletion strains, locus YNL307C, strain MCK1, stronger effect = lower value 0.998 | [16] 0.978 | S. cerevisiae deletion strains, locus YNR052C, strain pop2, stronger effect = lower value 0.987 | [17] 0.849 | S. cerevisiae deletion strains, locus YOL012C, strain htz1 0.787 | S. cerevisiae deletion strains, locus YOL147C, strain pex11, stronger effect = lower value 0.987 | S. cerevisiae deletion strains, locus YOR061W, strain CKA2, stronger effect = lower value 0.969 | S. cerevisiae deletion strains, locus YOR136W, strain idh2, stronger effect = lower value 0.992 | S. cerevisiae deletion strains, locus YOR144C, strain elg1, stronger effect = lower value 0.976 | S. cerevisiae deletion strains, locus YOR184W, strain ser1, stronger effect = lower value 0.996 | S. cerevisiae deletion strains, locus YOR231W, strain MKK1, stronger effect = lower value 0.921 | S. cerevisiae deletion strains, locus YOR316C, strain cot1, stronger effect = lower value 0.979 | [18] 0.955 | S. cerevisiae deletion strains, locus YPL256C, strain CLN2, stronger effect = lower value 1.01 | S. cerevisiae deletion strains, locus YPR119W, strain clb2, stronger effect = lower value 0.994 | S. cerevisiae deletion strains, locus YPR141C, strain kar3, stronger effect = lower value 0.967 | S. cerevisiae deletion strains, locus YPR163C, strain tif3, stronger effect = lower value 0.988 | S. cerevisiae deletion strains, locus YPR167C, strain met16, stronger effect = lower value 0.968 | S. cerevisiae deletion strains, strain wtn01, stronger effect = lower value 0.961 | [20] 0.99
active: [9] 1.3 [resistant] | S. cerevisiae deletion strains, locus YOR069W, strain VPS5, stronger effect = lower value 1.14 [resistant]
